# Screening results as filed in PubChem BioAssay.
# hERG WT inh – qHTS for Inhibitors of KCHN2 3.1: Wildtype qHTS; activity change, % at 1.84 µM; AID 720551, 2013; 340,000 compounds, 0.37% hits; U2OS, BacMam KCNH2, thallium flux FluxOr; stronger effect = lower value; Voltage-gated inwardly rectifying potassium channel KCNH2 (Homo sapiens), Q12809;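 active = maximum activity change below -70%; inconclusive = maximum activity change between -70% and -50%; inactive = maximum activity change above -50%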; also: % is scaled to controls: 0 for no effect and ±100 for the full control effect
#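 U2OS cells were transduced with wild-type KCNH2 virus (2.03 x 10^8 / mL) for 4 h at room temperature, then cultured overnight at 37 C. Thallium flux was read with FluxOr dye. Rate constants were normalized to DMSO controls.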
# SW480 rereplic – A quantitative high throughput screen for small molecules that induce DNA re-replication in SW480 colon adenocarcinoma cells. Potency, µM (titrated, usually from 46.1 µM), without a hit: top-dose re-replication activation, usual class: activators. AID 624297, 2012. SW480 DNA re-replication, Hoechst DNA content imaging, 48 h. 340,000 compounds, 1.8% hits; also: potency is read from the fitted curve at half-maximal effect; % of control where 0% means no effect; nearly all actives have a fitted effect of over 55% in size
#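 First, 250 cells per well were seeded. Next, compound or vehicle (23 nL) was pinned in, plates sat 48 hr at 37 C. Finally Hoechst was added for 40 min before fluorescence scanning.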
# KB-V1 cytotox – qHTS assay for MDR1-selective chemotherapeutics: Primary screen using the drug-selected MDR subline cells KB-V1; KB-V1 MDR cells viability, CellTiter-Glo, 72 h; Potency, µM (highest dose often 46.1 µM), most hits filed as cytotoxic; 400,000 compounds, 3.4% hits; also: potency is read from the fitted curve at half-maximal effect; % is scaled to controls: 0 for no effect and ±100 for the full control effect; nearly all actives have a fitted effect of over 60% in size
#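 Drug-selected KB-V1 cells, grown in DMEM lacking phenol red with 10% FBS, receive compound titrations; after three days at 37 degrees C, surviving cell ATP is quantified by CellTiter-Glo luminescence and responses normalized and curve-fitted.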
# MCF10A rereplic – A quantitative high throughput screen for small molecules that induce DNA re-replication in MCF 10a normal breast cells. Potency, µM (top dose mostly 46.1 µM), for the others: at the highest dose activity, positive = re-replication, most hits filed as activators. 350,000 compounds, 2.9% hits. MCF 10A DNA re-replication, Hoechst nuclear intensity, 48 h; also: potency is read from the fitted curve at half-maximal effect; % of control where 0% means no effect; nearly all actives have a fitted effect of over 50% in size
# KB-3-1 cytotox – qHTS assay for MDR1-selective chemotherapeutics: Primary screen using the parental adenocarcinoma cell KB-3-1 | AID 1347075, 2019 | Potency, µM (doses to about 46.1 µM), actives largely listed as cytotoxic | KB-3-1 viability, CellTiter-Glo ATP luminescence, 72 h | 400,000 compounds, 1.4% hits; also: potency is read from the fitted curve at half-maximal effect; % is scaled to controls: 0 for no effect and ±100 for the full control effect; nearly all actives have a fitted effect of over 60% in size
#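 KB-3-1 cells, DMEM (no phenol red) + 10% FBS; compound by pin transfer, 72 h, 37 °C. Readout: CellTiter-Glo luminescence after 10 min. Data normalized, curve-fitted.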
# KCNH2 3.1 block – qHTS for Inhibitors of KCHN2 3.1: Mutant qHTS; activity change, % (tested at about 1.8 µM); U2OS KCNH2 3.1, thallium flux FluxOr; stronger effect = lower value; Potassium voltage-gated channel subfamily H member 2, brain isoform KCNH2 3.1 (human); 340,000 compounds, 0.95% hits;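 active = maximum activity change below -70%; inconclusive = maximum activity change from -70% to -50%; inactive = maximum activity change above -50%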;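 also: thallium influx rate constant from kinetic fluorescence after stimulation buffer; % is scaled to controls: 0 for no effect and ±100 for the full control effect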
#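 Kinetic fluorescence (2 min after stimulation buffer) measures Tl+ influx through KCNH2 3.1 expressed by viral transduction in U2OS cells; the rate constant is normalized against DMSO controls serving as positive and negative references.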
# An asterisk follows results filed as active; i = inactive; ? = inconclusive; nt = not tested or not shown. Only some compounds are listed: those with a hit (about 7.6% of all), similar ones and a draw of the others. Unless noted, calls follow the shape of the dose curve; as a rule, active = well fitted curve in the direction sought with a large enough effect; inconclusive = small, poorly fitted or top-dose-only effect, or another doubt; inactive = no such curve, though single readings can be large; an effect the other way counts as inactive or inconclusive.
SMILES,hERG WT inh,SW480 rereplic,KB-V1 cytotox,MCF10A rereplic,KB-3-1 cytotox,KCNH2 3.1 block
O=C(Nc1cccc([N+](=O)[O-])c1)c1cc2ccccc2cc1O,7,?,?,?,13µM*,-5
O=C(COc1ccccc1F)Nc1ccc2c(c1)OCCO2,6,13%,i,-32%,i,8
CN(C)S(=O)(=O)Oc1ccsc1C(=O)Nc1cccc(Cl)c1,-2,-12%,21µM*,10%,?,0
C=CCn1c(SCC#N)nc2ccc(Cl)cc2c1=O,nt,nt,i,nt,i,nt
O=C(O)c1cc(N/N=C/c2cccc3ccccc23)ccc1Cl,-21,-1%,i,23µM*,i,-3
C=CCn1c(SCC(=O)c2cc(C)n(C(C)COC)c2C)nc2sc(C)c(C)c2c1=O (stereo not given),2,?,8.2µM*,18µM*,i,-1
Cc1ccc(-c2cc(C(=O)NCCCN3CCOCC3)c3ccc(Cl)c(C)c3n2)cc1,8,21µM*,i,?,i,-13
CC(C)c1ccc(NC(=O)CSc2n[nH]c(=O)n2Cc2ccco2)cc1,-1,-7%,?,13%,?,-88*
COc1ccc(CNC(=O)C2CC(c3cccc([N+](=O)[O-])c3)=NO2)cc1 (stereo not given),2,0%,i,9.2µM*,i,-7
Cc1cc(C(=O)COC(=O)C2=NNC(=O)CC2)c(C)n1-c1ccccc1,-10,-1%,i,-2%,i,2
Cc1ccc(NC(=S)NCCN(C2CCCCC2)C2CCCC2)cc1C,11,?,?,?,?,-34
O=C(Cc1ccc(Cl)cc1)Nc1ccc(-c2cc3ccccc3oc2=O)c(Cl)c1,10,7.3µM*,2.3µM*,2.3µM*,1.3µM*,-3
O=C(c1ccc2c(c1)OCO2)C1CCCN(Cc2cn[nH]c2-c2cccc(F)c2)C1 (stereo not given),-17,1%,?,-10%,i,17
CC(Sc1nnc(-c2cccs2)n1-c1ccccc1)C(=O)NCc1ccc2c(c1)OCO2 (stereo not given),-2,13%,8.2µM*,-11%,i,24
CCOC(=O)/C=C/C(=O)Nc1cccc([N+](=O)[O-])c1,5,nt,i,3.7µM*,?,3
COc1cc(CN2CCN(C(c3ccccc3)c3ccccc3)CC2)cc(OC)c1OC,14,22%,i,0%,i,?
CCS(=O)(=O)c1c([N+](=O)[O-])ncn1C,0,?,i,12µM*,i,-15
O=C(/C=C/c1ccc(Br)cc1)NCCCn1ccnc1,17,-3%,i,20%,i,-7
CC(C)c1ccc(S(=O)(=O)N2CCN(Cc3cccc(F)c3)CC2)cc1,nt,nt,i,nt,i,nt
COC(=O)CSc1nc2[nH]ncc2c(=O)[nH]1,-7,-2%,i,-9%,i,4
CNC(=S)N(CCc1c(C)[nH]c2ccc(C)cc12)Cc1cccs1,24,30%,?,3.7µM*,i,-3
O=C(NNc1nc2ccc(F)cc2s1)c1cccc(F)c1,0,185%,i,19%,?,-2
